Test results taken from PubChem BioAssay (NCI).
Several values for one entry are separate records, joined by “and”; a condition that tells them apart may be missing. Equal entries are not always repeated. This is part of a sample that, as a whole, favours compounds with a hit. Of some 83,000 tested, about 20% had one in any assay.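 Interpretation: 100, growth as untreated; towards 0, rising growth inhibition; 0, no net growth; 0 to -100, cell death. Compounds scoring below 10 were considered active.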 Activity calls are given as the source filed them.

test system: UACC-62 melanoma; assay: NCI-60 one-dose screen, 48 h (100 = growth as untreated, 0 = no growth, -100 = all killed); settings: 10 µM unless noted

| Compound | growth |
| --- | --- |
| Cc1ccc(NC(=S)C#N)c(C)c1 | 41.9% [100 µM] (inactive) and 1.46% [100 µM] (active) |
| Oc1ccc(/C=C/c2cc(O)cc3c2C(c2cc(O)cc(O)c2)C(c2ccc(O)c(O)c2)O3)cc1 (centres undefined) | -57.3% [100 µM] (active) and -23.7% [100 µM] (active) |
| CCOC(=O)/C(C#N)=C(/NNc1ccccc1)c1ccncc1C(=O)O | 61.3% [100 µM] (inactive) and 11.4% [100 µM] (inactive) |
| COc1cc2c(cc1O)Cc1c-2[n+](C)cc2cc(OC)c(OC)cc12 | 12.4% [100 µM] (inactive) and -100% [100 µM] (active) |
| N#CC1=C(N)OC(c2cccc([N+](=O)[O-])c2)C1(C#N)C#N (centres undefined) | -52.1% [100 µM] (active) and -93.7% [100 µM] (active) |
| C#CCn1c2c(c3ccccc3c1=O)C(=O)c1ccccc1-2 | 16% [100 µM] (inactive) and -100% [100 µM] (active) |
| CC(C)(C)c1cc(C2COC(=O)COCC(=O)OCCOCCOCCO2)cc(C(C)(C)C)c1O (centres undefined) | -51.5% [100 µM] (active) and -100% [100 µM] (active) |
| NC(=O)c1[nH]cnc1/N=N/SCC(N)C(=O)O (centres undefined) | 6.63% [100 µM] (active) and 4.02% [100 µM] (active) |
| CCCCOC(=O)C1CC[C@H]2[C@@H]3CCc4cc(OC(=O)c5cccc6c(=O)c7ccccc7[nH]c56)ccc4[C@H]3CC[C@]12C (some centres undefined) | -100% [50 µM] (active) |
| CC(=O)c1cc2c(s1)C(=O)c1scc(C(C)=O)c1C2=O | -37.8% [100 µM] (active) and -81.8% [100 µM] (active) |
| Cc1ccnc2[nH]c(-c3ccc(F)cc3)cc(=O)c12 | -5.39% [100 µM] (active) and -36.2% [100 µM] (active) |
| CC(C)=CCC/C(C)=C/CC/C(C)=C/CSc1ccc(Cl)cc1C(=O)O | -72.3% [100 µM] (active) and 10.4% [100 µM] (inactive) |
| CC(C)(C)N/N=C(\C(=O)Nc1ccc([N+](=O)[O-])cc1[N+](=O)[O-])c1nc2ccc([N+](=O)[O-])cc2[nH]c1=O | 54.2% [100 µM] (inactive) and 17.5% [100 µM] (inactive) |
| CC(=O)OC(C)c1cc2c(s1)C(=O)c1ccsc1C2=O (centres undefined) | -64.5% [100 µM] (active) and -100% [100 µM] (active) |
| O=C1C=C(Nc2ccc(S(=O)(=O)Nc3nccs3)cc2)c2ccccc2C1=O | -46.1% [100 µM] (active) and -88.9% [100 µM] (active) |
| C/C(Cl)=N/OC(=O)Nc1ccc(S(N)(=O)=O)c(C)c1 | -93.6% [100 µM] (active) and -100% [100 µM] (active) |
| C[C@]12CC[C@@H]3c4cc(Br)c(O)c(Br)c4CC[C@H]3[C@@H]1CC(Br)C2=O (some centres undefined) | -79.5% [100 µM] (active) and -97.9% [100 µM] (active) |
| ClC(Cl)(Cl)C1CCOC1n1nnc2ccccc21 (centres undefined) | 65.4% [100 µM] (inactive) and 12.8% [100 µM] (inactive) |
| CCCn1c2c(c3ccccc3c1=O)C(=O)c1ccccc1-2 | 63.1% [100 µM] (inactive) and 8.48% [100 µM] (active) |
| N#Cc1c(=N)cc2c3ccccc3oc3c(C#N)c(N)[nH]c1c32 | 74.6% [100 µM] (inactive) and 13.9% [100 µM] (inactive) |

| Compound | growth |
| --- | --- |
| Nc1cc2c3c(cccc3c1)C(=O)N(c1ccc(OCCN3CCCCC3)cc1)C2=O | -67.3% [100 µM] (active) and -100% [100 µM] (active) |
| O=C1c2c(O)ccc(O)c2C(=O)c2c(NCCNC(=O)C(O)C(O)C(O)C(O)CO)ccc(NCCNC(=O)C(O)C(O)C(O)C(O)CO)c21 (centres undefined) | -100% [100 µM] (active) |
| CC1(C)CC2(C)OC(=N)C1(C#N)C2(C#N)C#N (centres undefined) | -92.9% [100 µM] (active) |
| COc1ccc2c3c(c(=O)n(C)c2c1OC)C=CC(C)(C)O3 | 0.949% [100 µM] (active) and 6.15% [100 µM] (active) |
| COc1cc([N+](=O)[O-])c(OC)c2c(Nc3ccc(S(=O)(=O)O)c4cc(S(=O)(=O)O)cc(S(=O)(=O)O)c34)cc(C)nc12 | -91% [100 µM] (active) and -100% [100 µM] (active) |
| COc1cc(Nc2ccc3c(c2)CCC3)nc(OC)n1 | 42.1% [100 µM] (inactive) and 2.26% [100 µM] (active) |
| N#Cc1sc2nc(/C=C3/C=CC=CC3=O)c(O)n2c1N | 18.5% [100 µM] (inactive) and 7.16% [100 µM] (active) |
| CC12CCC3c4cc(Br)c(O)c(Br)c4CCC3C1CCC2O (centres undefined) | 7.01% [100 µM] (active) and -44.7% [100 µM] (active) |
| CCCC(=O)Oc1c2ccsc2c(OC(=O)CCC)c2ccsc12 | -75.3% [100 µM] (active) and -100% [100 µM] (active) |
| COc1cc(CC2c3cc(OC)c(OC)cc3CCN2C)c(Oc2cc3c(cc2OC)-c2c(O)c(OC)cc4c2C(C3)N(C)CC4)cc1OC (centres undefined) | -60.3% [100 µM] (active) and -87.2% [100 µM] (active) |
| COc1cc2c(cc1-c1coc3cc(OCC=C(C)C)ccc3c1=O)OCO2 | 0.442% [100 µM] (active) and 1.53% [100 µM] (active) |
| COc1ccc(CC2c3cc(OC)c(OC)c(OC)c3CC[N+]2(C)C)cc1Oc1ccc(CC2c3cc4c(c(OC)c3CCN2C)OCO4)cc1 (centres undefined) | 80% [100 µM] (inactive) and 8.64% [100 µM] (active) |
| CC(=O)OCC1=C(C)C[C@H]([C@@H](COC(C)=O)C2CCC3C4C[C@H]5O[C@]56CC=CC(=O)[C@]6(C)C4CC[C@@]32C)OC1=O (some centres undefined) | -91% [50 µM] (active) and -99.6% [50 µM] (active) |
| CC(=O)Oc1ccc2ccc(=O)oc2c1OC(C)=O | 24.4% [100 µM] (inactive) and -66.3% [100 µM] (active) |
| CCOC(=O)c1nc2cc(C(F)(F)F)ccc2nc1Nc1ccc(F)cc1 | 33.3% [100 µM] (inactive) and -17.1% [100 µM] (active) |
| Cc1sccc1C(=S)Nc1ccc(Cl)c(/C=N/OC(C)(C)C)c1 | -86.5% [100 µM] (active) and -92.3% [100 µM] (active) |
| C=C1CC(O)C2C(=C)C(=O)OC2C2C(C)C(=O)CC12 (centres undefined) | -89.7% [100 µM] (active) and -97.7% [100 µM] (active) |
| O=[N+]([O-])c1cccc(-c2ncnc(-c3cccc([N+](=O)[O-])c3)n2)c1 | 53.2% [100 µM] (inactive) and 0.549% [100 µM] (active) |
| Cc1ccc(/C=N/Nc2cc(C)c3ccccc3n2)s1 | -69.9% [100 µM] (active) and -49% [100 µM] (active) |
